Source: PubChem BioAssay
Values without a mark were called inactive. Calls of active or inactive are those of the source. Unless noted, no stated cut-off is given here; in the data, active means inhibition above about 33%; inactive means the rest.

Key:
[1] = StAR promoter reporter inhibitors, counter-screen for LRH-1 inverse agonist project, cell-based, luminescence, high throughput (AID 651611; in the data active means inhibition above about 28%); details: StAR promoter luciferase reporter counterscreen, at 3.6 µM, stronger effect = higher value
[2] = target: Nuclear receptor subfamily 5 group A member 2 (Homo sapiens) (UniProt O00482); assay: LRH-1 (NR5A2) inverse agonists, retest, confirmation, cell-based, luminescence (AID 651613; in the data active means inhibition above about 42%;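 further: HEK293T cells co-transfected with LRH-1 and StAR promoter luciferase reporter; 0% = vehicle wells and 100% = parental cells lacking receptor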); details: cell-based LRH-1 luciferase reporter, inverse agonism; at 3.6 µM; stronger effect = higher value
Sequence of Nuclear receptor subfamily 5 group A member 2 (Homo sapiens) (O00482 whole entry, looked up): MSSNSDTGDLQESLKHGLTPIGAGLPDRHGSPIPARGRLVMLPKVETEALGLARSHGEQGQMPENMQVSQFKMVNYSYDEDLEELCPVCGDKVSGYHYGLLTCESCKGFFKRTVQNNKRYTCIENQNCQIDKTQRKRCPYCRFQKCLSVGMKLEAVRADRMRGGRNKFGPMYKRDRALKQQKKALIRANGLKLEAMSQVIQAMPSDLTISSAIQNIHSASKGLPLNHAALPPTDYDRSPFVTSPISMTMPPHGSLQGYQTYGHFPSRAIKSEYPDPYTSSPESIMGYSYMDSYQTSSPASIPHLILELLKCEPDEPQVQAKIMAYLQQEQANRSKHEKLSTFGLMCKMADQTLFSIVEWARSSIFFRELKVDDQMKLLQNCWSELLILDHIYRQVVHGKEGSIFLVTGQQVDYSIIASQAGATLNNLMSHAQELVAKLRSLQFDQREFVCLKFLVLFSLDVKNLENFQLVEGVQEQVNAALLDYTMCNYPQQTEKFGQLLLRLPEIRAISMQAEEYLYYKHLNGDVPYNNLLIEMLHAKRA

[3] = target: Steroidogenic factor 1 (Homo sapiens) (UniProt Q13285); assay: SF1 (NR5A1) inverse agonists, counter-screen for LRH-1 inverse agonist project, cell-based, luminescence, high throughput (AID 651614; in the data active means inhibition above about 44%;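 further: cells cotransfected with StAR promoter reporter and SF1 expression vector; 0% = vehicle on cells with receptor and 100% = vehicle on cells lacking receptor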); details: cell-based SF1 luciferase reporter, at 3.6 µM, stronger effect = higher value
Sequence of Steroidogenic factor 1 (Homo sapiens) (Q13285 whole entry, looked up, the tested form may be a part): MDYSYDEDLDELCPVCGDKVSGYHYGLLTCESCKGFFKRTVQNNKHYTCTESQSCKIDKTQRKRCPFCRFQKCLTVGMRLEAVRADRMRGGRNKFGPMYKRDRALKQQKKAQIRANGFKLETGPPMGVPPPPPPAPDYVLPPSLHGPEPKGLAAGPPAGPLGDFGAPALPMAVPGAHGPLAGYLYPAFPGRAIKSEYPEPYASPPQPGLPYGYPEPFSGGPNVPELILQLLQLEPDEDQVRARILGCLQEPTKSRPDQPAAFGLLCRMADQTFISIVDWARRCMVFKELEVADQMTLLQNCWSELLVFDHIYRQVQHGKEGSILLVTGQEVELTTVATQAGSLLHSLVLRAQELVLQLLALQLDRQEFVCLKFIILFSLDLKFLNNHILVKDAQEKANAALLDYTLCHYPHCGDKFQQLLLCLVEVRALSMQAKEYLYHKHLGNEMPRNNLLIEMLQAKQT

[4] = VP16 transactivation reporter inhibitors, counter-screen for LRH-1 inverse agonist project, cell-based, luminescence, high throughput (AID 651615); details: Gal4-VP16 luciferase reporter cells, at 3.6 µM, stronger effect = higher value

SMILES | inhibition [1] | inhibition [2] | inhibition [3] | inhibition [4]
CCCCCOc1ccc(NC(=O)CSc2cccc3cccnc23)cc1 | -12.7% | 42.7% (active) | 26.9% | -9.81%
O=C(NCC1CCCO1)c1ccc(NC(=O)c2cccc([N+](=O)[O-])c2)cc1 (configuration not stated) | 3.83% | 56.2% (active) | 54% (active) | -2.03%
COc1ccc(NC(=O)COC(=O)c2c(-c3ccccc3)noc2C)cc1 | 15.3% | 63% (active) | 66.1% (active) | -5.04%
COc1ccc(N2CCN(C(=O)C3CCC(Cn4c(=S)[nH]c5ccccc5c4=O)CC3)CC2)cc1 (configuration not stated) | 9.08% | 36.1% | 39.2% | 26.8%
O=C(COC(=O)Cn1[nH]c(=O)c2ccccc2c1=O)NNC(=O)c1ccc(Br)cc1 | 27.8% (active) | 32.1% | 35.8% | -7.59%
Cc1ccc(Cn2nc(C)c(NC(=O)c3noc4c3CCCCC4)c2C)cc1 | 14.1% | 53.6% (active) | 50.7% (active) | -1.13%
COc1ccc(-c2cc3nc(-c4ccccc4)cc(N4CCN(C(C)=O)CC4)n3n2)cc1 | 32.4% (active) | 31.1% | 39.3% | -11.9%
CC(=O)Oc1ccc(-c2ccc(C(=O)Nc3cccc(S(=O)(=O)N4CCOCC4)c3)cc2)cc1 | 25.5% | 35.1% | 52.1% (active) | 59.4% (active)
